Source: PubChem BioAssay (National Center for Advancing Translational Sciences (NCATS))
Shown are actives, neighbours in structure and some others; about 17% of the full set was active somewhere.
DT40 TDP1 no CPT = qHTS for Inhibitors of human tyrosyl-DNA phosphodiesterase 1 (TDP1): qHTS in cells in absence of CPT; AID 686978, 2013; Potency, µM (doses to about 46.2 µM), for the others: at the highest dose activity change, negative = growth inhibition, most hits filed as inhibitors; hit rate 15% among 420,000; DT40 Tdp1-/- hTDP1 cells, no CPT, ATP luminescence, 48 h; also: % is scaled to controls: 0 for no effect and ±100 for the full control effect; nearly all actives have a fitted effect of over 55% in size
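Cells were dispensed at 400 per well, compounds added by pin tool, plates incubated ≥48 hr at 37 °C, then CellTiter-Glo added for 30 min at room temperature before luminescence reading. Line: DT40 Tdp1-/- complemented with hTDP1; camptothecin omitted.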
HT1080NT lethal = qHTS for induction of synthetic lethality in tumor cells producing 2HG: qHTS for the HT-1080-NT fibrosarcoma cell line; hit rate 1.6% among 360,000; AID 686970, 2013; HT-1080-NT fibrosarcoma viability, CellTiter-Glo ATP luminescence, 48 h; Potency, µM (doses to about 46.1 µM), without a hit: at the highest dose activity, negative = less viability, actives largely listed as cytotoxic;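 also: NT is the 2HG producing partner of a matched IDH1 knockdown line; 0% = DMSO-treated cells and -100% = media-only wells without cells; nearly all actives have a fitted effect of over 55% in size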
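750 cells/well, RPMI + 5% FBS; 2 h settle, compound pin-transfer, 48 h at 37 degrees C. CellTiter-Glo 10 min RT, luminescence. Normalized to DMSO and media-only wells.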
HT1080 IDH1KD tx = qHTS for induction of synthetic lethality in tumor cells producing 2HG: qHTS for the HT-1080-IDH1KD cell line. HT-1080 IDH1 knockdown viability, ATP luminescence, 48 h. Potency, µM (series often up to 46.1 µM), without a hit: at the top dose activity, negative = toxicity, hits mostly cytotoxic. AID 686971, 2013. hit rate 2% among 360,000;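 also: 0% = DMSO wells and -100% = cell-free medium wells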
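Assay cells: HT-1080 with IDH1 knockdown, 750 per well, RPMI/5% FBS. Exposure: 48 h at 37 °C following 2 h pre-incubation. Read: CellTiter-Glo luminescence; fitted concentration-response, curve class assigned.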
TGFb SMAD3 inh = qHTS for Inhibitors of TGF-b. HepG2 CAGA-GFP TGF-b/SMAD3 reporter, GFP fluorescence, 18 h; TGF-beta stimulated, 500 pg/mL final. Potency, µM (doses to about 46.1 µM), without a hit: at the top dose activity, negative = inhibition, actives largely listed as inhibitors. hit rate 1.2% among 410,000. AID 588855, 2011; also: % is scaled to controls: 0 for no effect and ±100 for the full control effect; nearly all actives have a fitted effect of over 65% in size
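Per well, imaged GFP fluorescence of HEPG2 CAGA-GFP cells gives the signal; cells get compound, then TGF-beta (500 pg/mL final), 18 h at 37 degrees C; %Activity versus -TGF-beta and +DMSO controls.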
DT40 TDP1 CPT = qHTS for Inhibitors of human tyrosyl-DNA phosphodiesterase 1 (TDP1): qHTS in cells in presence of CPT | chicken DT40 Tdp1-/-;hTDP1 cells + 20 nM CPT, ATP luminescence, 48 h | hit rate 12% among 420,000 | Potency, µM (top dose mostly 46.2 µM), for inactives: at the top dose activity change, negative = growth inhibition, most hits filed as inhibitors; also: % is scaled to controls: 0 for no effect and ±100 for the full control effect; nearly all actives have a fitted effect of over 55% in size
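Chicken DT40 Tdp1-/- cells complemented with human TDP1, 400 cells/well, exposed to compounds plus 20 nM camptothecin for at least 48 h at 37 C; viability read as ATP content by CellTiter-Glo luminescence.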
HepG2 tox = qHTS for Inhibitors of TGF-b: Cytotox Counterscreen; HepG2 CAGA-GFP viability, ATP luminescence, 18 h; Potency, µM (doses to about 46.1 µM), for inactives: top-dose activity change, negative = cytotoxicity, usual class: cytotoxic; hit rate 0.76% among 410,000; AID 588856, 2011
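CellTiter-Glo luminescence gave cytotoxicity after 18 hours at 37 degrees C. The cells were HepG2 CAGA-GFP in 1% FBS DMEM, stimulated with 500 pg/mL TGF-beta after compound addition. %Activity was normalised to no-cell wells (complete cell-killing) and DMSO (no toxicity), and curves were fitted and classified.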
* = called active by the depositor; ? = inconclusive; . = no result shown; ! = not confirmed by another sample. Calls follow the shape of the dose curve; as a rule, active = well fitted curve in the direction sought with a large enough effect; inconclusive = small, poorly fitted or top-dose-only effect, or another doubt; inactive = no such curve, though single readings can be large; an effect the other way counts as inactive or inconclusive. Potency is read from the fitted curve at half-maximal effect.

SMILES	DT40 TDP1 no CPT	HT1080NT lethal	HT1080 IDH1KD tx	TGFb SMAD3 inh	DT40 TDP1 CPT	HepG2 tox
O=C(O)CCCNC(=O)OCc1ccccc1	5.6%	-6.8%	-5.0%	0.0%	3.2%	-0.1%
C/C(=N\NC(=O)c1ccccc1C)c1cccc([N+](=O)[O-])c1	-4.1%	3.6%	5.8%	-18.3%	-7.5%	-15.0%
CC(=O)Nc1ccc(S(=O)(=O)N2CCC(NC(=O)C(Cc3ccccc3F)NC(C)=O)CC2)cc1 (centres undefined)	-12.3%	-0.5%	1.8%	2.4%	3.7%	8.6%
CCc1ccc(C(C)NC(=O)c2cc(C)oc2C)cc1 (centres undefined)	23.1µM*	-1.4%	7.8%	-9.8%	20.6µM*	-13.5%
CC(C)CCNC(=O)CSCc1cnn(-c2ccccc2)c1-n1cccc1	20.6µM*	.	.	0.0%	20.6µM*	-26.2%
Cc1cc(NC(=O)OC(C)(C)C)c(-n2nnnc2C(C(=O)c2ccccc2)N2CCOCC2)cc1C (centres undefined)	-28.8%	14.1%	10.9%	.	-21.7%	.
Cc1ccccc1OCc1nc2ccccc2c(=O)n1N	?	1.0%	-3.3%	-3.6%	?	-0.9%
Cc1nc(SCC(=O)OC(C)(C)C)c2c3c(sc2n1)CCCC3	?	.	.	-21.7%	-24.4%	2.1%
Cc1ccccc1C(=O)N(C)[C@H]1C[C@H]2c3[nH]c4ccccc4c3CCN2C(=O)[C@H]1[C@H](C)O	20.6µM*	-9.7%	1.4%	-10.7%	?	-6.4%
c1ccc(-c2cc3c(N4CCOCC4)ncnc3s2)cc1	14.6µM*	?	?	3.8%	16.4µM*	-30.8%
Cc1ccc(Cc2c(-c3ccc(F)cc3)nc3cc(C)ccn23)cc1	16.4µM*	-11.2%	-27.2%	?	?	-37.4%
CC1(C)Cc2c(cnn2-c2ccc(F)cc2)C(NC(=O)CCN2CCCCC2=O)C1 (centres undefined)	-24.5%	5.7%	6.5%	-2.2%	-13.2%	5.0%
CCOC(=O)Cn1nc(-c2ccccc2)c2cnc3ccc(CC)cc3c21	?	4.0%	2.4%	2.1%	?	9.6%
Cc1ccc(C)c(S(=O)(=O)N2CCN(C(=O)[C@@H](NC(=O)c3ccc(F)cc3)C(C)C)CC2)c1	20.6µM*	-7.6%	-12.4%	-28.6%	?	-4.7%
Cc1ccc2nc(NC(=O)c3ccccn3)sc2c1	6.51µM*	14.6µM*	2.31µM*	0.2%	4.61µM*	-51.4%
O=C1CCCc2ccccc2N1	11.6%	9.5%	17.4%	0.0%	6.8%	4.3%
COc1cccc(-c2nn(-c3ccccc3)cc2/C=C\C(=O)c2cccs2)c1	-27.9%	15.3%	7.4%	0.4%	-27.5%	3.0%
CCOCCCN(Cc1cc2cc(C)cc(C)c2[nH]c1=O)C(=O)N(CC)CC	16.4µM*	4.8%	8.0%	-11.0%	14.6µM*	-15.0%
CCCCNC(=S)N/N=C/c1ccc(C#N)cc1	?	15.5%	10.1%	-3.1%	?	-14.5%
O=C(N[C@H](CO)[C@H](O)c1ccc([N+](=O)[O-])cc1)C(Cl)Cl	10.6µM*	3.9%	10.2%	0.9%	7.5µM*!	-2.4%
C#Cc1cccc(NC(=O)c2ccc3c(c2)C(=O)N(Cc2cccnc2)C3=O)c1	13.0%	-2.2%	8.7%	7.6%	-10.4%	0.0%
CCS(=O)(=O)c1ccc(C(=O)Nc2cccc(Cl)c2)c(Cl)c1Cl	20.6µM*	-11.6%	-19.2%	?	?	-1.0%
CCOC(=O)N1CCN(C(=O)C2CCC(=O)N(Cc3cccc(C(F)(F)F)c3)C2)CC1 (centres undefined)	4.6%	5.5%	10.1%	-3.8%	-0.8%	-4.1%
CCS(=O)(=O)Nc1ccc(C2=NN(C(=O)c3ccccc3)C(c3cccs3)C2)cc1 (centres undefined)	20.6µM*	?	?	-20.6%	23.1µM*	0.3%
COc1ccc(NS(=O)(=O)c2cc(Br)cc3c2N(C(=O)C2CC2)CC3)cc1OC	2.06µM*	.	.	2.2%	2.31µM*	-12.2%
SMILES	DT40 TDP1 no CPT	HT1080NT lethal	HT1080 IDH1KD tx	TGFb SMAD3 inh	DT40 TDP1 CPT	HepG2 tox
CCN1C(=NCCc2cccs2)N[C@@H](c2cccs2)C(C(=O)OC)=C1C	20.6µM*	?	-5.0%	-5.4%	6.51µM*	-15.4%
Cc1cccc(N2CCN(C(=O)Cc3c(C(=O)O)c(C)cn3C)CC2)c1C	-24.7%	.	.	2.3%	5.3%	7.1%
COc1ccc(-c2noc(CSCC(=O)Nc3ccc(C)cc3Br)n2)cc1OC	-22.4%	.	.	-16.8%	-29.7%	-33.1%
Cc1cccc2c(N)c3c(nc12)N(C)CC3	11.6µM*	0.2%	3.8%	-11.3%	8.2µM*	-14.9%
O=c1[nH]cnc2c1C(c1ccccc1)c1c(nc[nH]c1=O)O2	-4.3%	0.4%	4.8%	8.1%	10.3%	5.5%
COc1cccc(NC(=O)c2ccccc2NS(C)(=O)=O)c1	20.6µM*	-6.3%	-1.9%	-17.5%	?	-3.6%
CCNc1nc(SC(C)C(=O)Nc2ccccc2)nc(N2CCOCC2)n1 (centres undefined)	?	-6.3%	4.3%	5.4%	?	12.2%
CC(C)c1cc(C(=O)N2CCN(C(c3ccccc3)c3ccccc3)CC2)no1	?	-0.1%	-11.3%	-4.2%	?	3.3%
CCc1cnc2c(c1SCc1c(F)cccc1Cl)c(=O)n(C)c(=O)n2C	25.9µM*	.	.	-19.7%	14.6µM*	-0.7%
CC1=C(C(=O)Nc2ccc(C)cc2C)C(c2ccc(Cl)cc2)n2nc(C(=O)OC(C)C)nc2N1 (centres undefined)	16.4µM*	2.1%	-4.7%	0.9%	?	17.5%
CCCN1CCN(C(=O)CCCn2c(C)c3cnn(-c4ccccc4)c(=O)c3c2C)CC1	1.1%	-4.3%	2.2%	13.4%	-21.1%	-46.9%
Clc1ccc(-c2csc(N/N=C\c3cccnc3)n2)cc1	14.6µM*	-1.5%	-9.8%	?	?	-34.9%
